Read-out in test [1]: Interleukin-8 (IL8), CXCL8 (gene 3576)
Nature of the test: BSK_3C_IL8: BioMAP Diversity Plus: 3C Assay for Interleukin-8 (IL8) Biomarker Activity (AID 2283020). Conditions: primary human endothelial cells (HUVEC); actives raise or lower the signal. The method, boiled down: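 Human vascular endothelial cells (umbilical vein) in the 3C system; IL-8 level detected by ELISA at 24 h post-dose, with DMSO as baseline.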

Read-out in test [2]: Monokine induced gamma interferon (MIG), CXCL9 (gene 4283)
The test can be described thus: BSK_3C_MIG: BioMAP Diversity Plus: 3C Assay for Monokine induced gamma interferon (MIG) Biomarker Activity (AID 2283021).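 As to AC50: MIG protein level measured by immunoassay in the treated endothelial cultures.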 As to conditions: primary human endothelial cells (HUVEC); actives raise or lower the signal. The essentials: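 After 24 h of treatment, human umbilical vein endothelial cultures (3C system) had their MIG biomarker level determined by ELISA, with DMSO serving as negative control.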

In test [3] the target is human Vitamin D Receptor (VDR), VDR (gene 7421) (UniProt P11473). Nature of the test: ATG_VDR_TRANS: Attagene TRANS-FACTORIAL HepG2 Assay for human Vitamin D Receptor (VDR) (AID 2283022; active = hit-call score of the fitted dose curve at least 0.9, where 1 is the maximum). The essentials: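 Fluorescence of labelled reporter cDNA fragments, resolved by capillary electrophoresis, gives mRNA induction after 24 h treatment of HepG2 cells carrying transfected Gal4-fusion reporter units. Activity is fitted in the positive direction with DMSO as baseline.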

Read-out in test [4]: Matrix Metallopeptidase 1 (MMP1), MMP1 (gene 4312)
The test can be described thus: BSK_BE3C_MMP1: BioMAP Diversity Plus: BE3C Assay for Matrix Metallopeptidase 1 (MMP1) Biomarker Activity (AID 2283024). Conditions: primary human bronchial epithelial cells; actives raise or lower the signal. The essentials: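 Dose cells, wait 24 h, run MMP1 ELISA; cells are human bronchial epithelial primaries. Both increases and decreases relative to DMSO counted.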

Test [5] in a line: BSK_3C_Vis: BioMAP Diversity Plus: 3C Assay for Morphology Visualization (AID 2283025).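 Also: fitted both ways so gain or loss versus DMSO counts.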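 As to AC50: light microscopy image of cell morphology used as background control; cells imaged 24 h after dosing.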 As to conditions: primary human endothelial cells (HUVEC). The method, boiled down: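 Endothelial cells from human umbilical vein were treated with test chemicals for 24 h and inspected by light microscopy for changes in cell conformation.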
Read-out in test [6]: Pselectin, SELP (gene 6403)
The test can be described thus: BSK_4H_Pselectin: BioMAP Diversity Plus: 4H Assay for Pselectin Biomarker Activity (AID 2283026). As to conditions: primary human endothelial cells (HUVEC); actives raise or lower the signal. The essentials:
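Human vascular endothelium from umbilical vein; P-selectin measured by ELISA at 24 h post-dose, with cytotoxicity checked by sulforhodamine B total-protein staining in parallel cultures (0.1% SRB after 10% TCA fixation, read at 560 nm).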

The nature of test [7]: BSK_4H_SRB: Viability Assessment in the BioMAP Diversity Plus: 4H Assay (AID 2283027).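 Also: cells exposed to compound for 24 h before staining.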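 As to AC50: curves fitted both ways versus DMSO so AC50 may be loss or gain.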 As to conditions: primary human endothelial cells (HUVEC). The method, boiled down: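 Human umbilical vein endothelial cells were dosed with chemical and, after 24 h, fixed with 10% TCA, stained with 0.1% sulforhodamine B, and read at 560 nm to give total protein as a cytotoxicity measure. Bidirectional fitting relative to DMSO control.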

The nature of test [8]: BSK_BE3C_SRB: Viability Assessment in the BioMAP Diversity Plus: BE3C Assay (AID 2283028).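 Also: measured 24 h after chemical dosing.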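 As to AC50: fitted both ways so AC50 may mark signal gain or loss versus DMSO.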 Conditions: primary human bronchial epithelial cells. The method, boiled down: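 Overt cytotoxicity was assessed as total protein in confluent human primary bronchial epithelial cultures 24 h after chemical addition, using 0.1% sulforhodamine B staining read at 560 nm.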
The nature of test [9]: BSK_3C_SRB: Viability Assessment in the BioMAP Diversity Plus: 3C Assay (AID 2283023).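 Also: cells read 24 h after compound dosing; fitted both ways against DMSO so a hit may be signal rise or drop.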 As to conditions: primary human endothelial cells (HUVEC). The method, boiled down:
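Cells were dosed with chemical, cultured 24 h, fixed with 10% TCA, stained with 0.1% SRB and read at 560 nm. Human umbilical vein endothelium was used; DMSO served as negative control and baseline.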

Read-out in test [10]: Thrombomodulin, THBD (gene 7056)
The test can be described thus: BSK_3C_Thrombomodulin: BioMAP Diversity Plus: 3C Assay for Thrombomodulin Biomarker Activity (AID 2283029). Conditions: primary human endothelial cells (HUVEC); actives raise or lower the signal. The essentials: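 Thrombomodulin ELISA, human primary HUVEC, 24 h post-dose; data fitted in both directions relative to DMSO.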

Molecules are shown by their SMILES. Where “and” joins values, the source holds several entries; their conditions need not be identical. Identical values can stand only once. Records with an inconclusive call do not appear. Some structures have more than one record in an assay (separate samples or runs), and their calls can disagree. Calls of active or inactive are those of the source. The calls were made as follows, unless noted: active = hit-call score of the fitted dose curve at least 0.9, where 1 is the maximum; inactive = score below 0.9.

Sequence of human Vitamin D Receptor (VDR), VDR (gene 7421) (P11473 whole entry, looked up, the tested form may be a part): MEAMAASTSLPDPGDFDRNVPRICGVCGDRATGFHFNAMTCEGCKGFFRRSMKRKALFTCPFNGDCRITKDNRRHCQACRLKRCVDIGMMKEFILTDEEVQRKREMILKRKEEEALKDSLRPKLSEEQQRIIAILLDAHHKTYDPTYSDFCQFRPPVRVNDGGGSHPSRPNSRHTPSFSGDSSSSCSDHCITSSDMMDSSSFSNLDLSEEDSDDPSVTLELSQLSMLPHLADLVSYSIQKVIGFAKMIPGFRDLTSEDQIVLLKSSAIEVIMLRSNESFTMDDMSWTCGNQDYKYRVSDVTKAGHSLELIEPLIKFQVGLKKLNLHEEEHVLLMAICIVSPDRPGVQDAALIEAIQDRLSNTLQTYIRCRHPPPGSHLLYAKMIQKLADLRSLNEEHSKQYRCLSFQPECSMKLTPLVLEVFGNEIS

Broadly, the AC50 is the concentration giving half of the maximal activity seen. In the case of `C[C@]12CC[C@@H]3c4ccc(O)cc4CC[C@H]3[C@@H]1CC[C@@H]2O`, the result in test [1], in test [2], in test [3], in test [4], in test [6] and in test [8] was inactive. For the same molecule, the figures for the AC50 in test [5] and in [7] were 13.7 µM (active) and 12.4 µM (active), respectively.

On to `CC(C)Cc1ccc(C(C)C(=O)O)cc1` (stereo not given), for which, in test [1], the AC50 is 0.0158 µM (active). The outcome in [2], in [9], in test [4], in test [5], in test [6] and in test [7] was inactive. For the same molecule, the result in test [8] was inactive.

Turning to `CCC(=O)OCC=Cc1ccccc1`, the result in test [1], in [2], in [3], in test [9], in test [4] and in test [5] was inactive. For the same molecule, the result in [6], in [7] and in test [8] was inactive.

As for `O=C(c1ccc(OCCN2CCCCC2)cc1)c1c(-c2ccc(O)cc2)sc2cc(O)ccc12`, the AC50 in test [1] is 20 µM (active); in [2], 36.1 µM (active); in test [9], 18.8 µM (active); in test [4], 32.2 µM (active); in [5], 22.3 µM (active); in test [6], 25.2 µM (active). For the same molecule, the AC50 is 33.2 µM (active) in test [7] and 38.1 µM (active) in [8].

`CC(=O)OCC=C(C)CCC=C(C)CCC=C(C)C`: the result in [1], in test [2], in test [9], in [4], in test [5] and in [6] was inactive. For the same molecule, the outcome in test [7] and in test [8] was inactive.

On to `O=C(O)C(F)(F)OC(F)(F)C(F)(F)OC(F)(F)C(F)(F)C(F)(F)C(F)(F)F`, for which the outcome in test [1], in test [2], in test [9], in [6], in [7] and in test [8] was inactive. Also, the outcome in test [10] was inactive. Besides, the AC50 was 46 µM (active) in [9]; 19.9 µM (active) and 21.3 µM (active) in [4].

Take `COC(=O)c1ccc(C(=O)OC)cc1`: the result in [1], in [2], in [3], in [9], in test [4] and in test [5] was inactive. The result in test [6], in test [7] and in [8] was inactive.

In the case of `CC1=CC(C)C(C=O)C(C)C1` (stereo not given) (tested in a mixture with another compound), the outcome in [1], in [2], in test [9], in [4], in [5] and in [6] was inactive. The outcome in test [7] and in test [8] was inactive.

Consider `CCOC(=O)CCCCCCCCC(=O)OCC`, for which the outcome in test [1], in test [2], in [9], in test [4], in test [5] and in test [6] was inactive. The outcome in [7] and in [8] was inactive.

Regarding `c1ccc(Sc2ccccc2)cc1`, the AC50 in [1] was 20 µM (active); in test [9], 32.3 µM (active); in test [4], 0.016 µM (active); in [5], 37.8 µM (active); in [6] it was 29.6 µM (active); in test [7], 31.1 µM (active). The result in [2] and in [8] was inactive.

Take `CCn1cc(C(=O)O)c(=O)c2ccc(C)nc21`: the result in test [1], in test [2], in test [3], in test [9], in test [4] and in test [6] was inactive. The result in test [7] and in test [8] was inactive.

Take `NC(=O)c1c(Cl)cccc1Cl`: the outcome in test [1], in test [2], in test [9], in test [4], in test [5] and in test [6] was inactive. In addition, the outcome in test [7] and in test [8] was inactive.

For the molecule `CC(C)(C)c1cccc(O)c1`, the outcome in [1], in [2], in test [9], in test [4], in test [5] and in [6] was inactive. In addition, the result in [7], in [8] and in test [10] was inactive.

`CCCCCCCCCCCCS`: the AC50 in test [1] is 20 µM (active); in test [9], 26.5 µM (active); in [4], 20 µM (active); in test [5], 20 µM (active); in test [6], 20 µM (active); in [7], 29.6 µM (active). Further, the result in test [2], in test [3] and in [8] was inactive.

Consider `CCCCN(CCO)CCO`, for which the outcome in test [1], in [2], in [3], in test [9], in test [4] and in test [6] was inactive. The outcome in test [7] and in test [8] was inactive.

As for `C=C(C)C(=O)OCCC(F)(F)C(F)(F)C(F)(F)C(F)(F)C(F)(F)C(F)(F)C(F)(F)C(F)(F)F`, the outcome in [1], in test [2], in [9], in [4], in test [6] and in test [7] was inactive. For the same molecule, the outcome in test [8] was inactive.

As to `CCCCC(CC)COCCO` (stereo not given), the call in [3] was inactive.

`Cc1cccc(C)c1`: the call in test [3] was inactive.

As for `C=C(C)C(=O)OCCC(C)OC(=O)C(=C)C` (stereo not given), the outcome in test [3] was inactive.

With `Cc1ccccc1S`, the call in [3] was inactive.

As to `CCCCCCCOC(C)=O`, in [3], the call was inactive.

With `C=C/C(C)=C/C/C=C(\C)CCC=C(C)C`, the molecule was called inactive in [3].

In the case of `CC(=O)Oc1c(C)c(C)c2c(c1C)CC[C@@](C)(CCC[C@H](C)CCC[C@H](C)CCCC(C)C)O2`, the result in test [3] was inactive.

In the case of `C=C(C)C(=O)OCCN(C)C`, in test [3], the outcome was inactive.

With `CC(=O)c1cccnc1`, in [3], the molecule was called inactive.

Consider `CC(C)(CO)CO`, for which the result in test [1], in test [2], in test [9], in [4], in test [6] and in [7] was inactive. The result in [8] was inactive. For the same molecule, the AC50 in [6] is 5.64 µM (active).

With `CC(C)N(c1ccccc1)C(C)C`, the molecule was classed as inactive in test [3].

For `c1coc(CNc2ncnc3nc[nH]c23)c1`, in [3], the outcome was inactive.

`O=C(O)c1cccc(Cl)n1`: the result in test [3] was inactive.

On to `COc1ccc(OC)cc1`, for which, in test [3], the molecule was called inactive.

`C=CCCCCCCCCC(=O)OCC`: in test [3], the result was inactive.

As to `CC(=O)c1ccc(C)cc1`, the outcome in [1], in test [2], in test [9], in [4], in test [6] and in [7] was inactive. For the same molecule, the outcome in test [8] and in test [10] was inactive.

In the case of `C/C=C(\C)C(=O)OC/C=C(\C)CCC=C(C)C`, the outcome in [3] was inactive.

With `CCCCCCCCCCCCCCCCCC(=O)OCCCCCCCCCCCCCC(C)C`, the outcome in [3] was inactive.

With `OC[C@@H](O)[C@H](O)[C@@H](O)[C@@H](O)CO`, the molecule was classed as inactive in test [3].

On to `OCCCO`, for which the call in [3] was inactive.

Turning to `CC(C)COC(=O)c1ccccc1`, the result in [3] was inactive.

Turning to `CC(=O)CC(=O)N(C)C`, the result in test [3] was inactive.

As for `OCC=Cc1ccccc1`, the result in test [3] was inactive.

For `CC(=O)CCc1ccc(O)cc1`, in test [3], the result was inactive.

With `CCCCOCC(C)OCC(C)O` (stereo not given), the result in [3] was inactive.

With `[Cl][Dy]([Cl])[Cl]`, the result in [3] was inactive.

As for `O=C(O)C(F)(F)C(F)(F)C(F)(F)C(F)(F)C(F)(F)C(F)(F)C(F)(F)C(F)F`, the outcome in test [1], in test [2], in test [9], in test [6], in test [7] and in test [8] was inactive. The AC50 was 11.5 µM (active) and 35.9 µM (active) in [4]; 19.5 µM (active) in test [6].

For the origin of these results see PubChem BioAssay (EPA / NIEHS).
